Compounds with a hit are over-represented: about 4.6% of the library has one in this group of screens.
SKKanGAS inh: SKKanGAS growth inhibition | S. pyogenes SKKanGAS, kanamycin growth, BacTiter-Glo, 6 h | inhibition, % at 7.5 µM | 300,000 compounds, 1.3% hits;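 active = mean replicate score, as percent of positive control median, at least 50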;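 also: strain carries kanamycin resistance gene driven by streptokinase promoter and grows in 40 µg/ml kanamycin; loss of luminescence reflects streptokinase promoter inhibition or plain growth inhibition; 0% = median of DMSO wells and 100% = positive control at its reference dose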
NALP3 yeast inh: inhibitors of NALP3 inflammasome in yeast; Yeast reconstituted NLRP3/ASC/caspase-1, beta-gal luminescence, 24 h; inhibition, % at 10 µM; 330,000 compounds, 0.39% hits; AID 2825;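 active = inhibition of 50% or more; inactive = inhibition below 50%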;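 also: plate controls were induced DMSO wells for no effect and uninduced yeast grown without galactose for full effect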
TIM10 inh: growth inhibitors of TIM10 yeast strain | 330,000 compounds, 1.4% hits | AID 463195 | S. cerevisiae TIM10 strain growth, BacTiter-Glo luminescence, 24 h | inhibition, % at 10 µM;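 active = inhibition of 40% or more at the single tested concentration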;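 also: wild-type TIM10 isogenic control strain grown at permissive 25 °C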
tim10-1 inh: growth inhibitors of tim10-1 mutant yeast; S. cerevisiae tim10-1 ts strain growth, BacTiter-Glo, 24 h; inhibition, % at 20 µM; 330,000 compounds, 2.2% hits;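 active = inhibition of at least 40%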;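 also: mutant grown at 25 °C; 0% = DMSO wells with yeast and 100% = wells holding no yeast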
tim23-1 inh: growth inhibitors of tim23-1 mutant yeast | S. cerevisiae tim23-1 growth, BacTiter-Glo luminescence, 24 h | AID 463212 | inhibition, % at 20 µM | 330,000 compounds, 1.3% hits;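 active = growth inhibition of the mutant yeast at or above 50%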;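 also: temperature-sensitive mutant grown at 25 °C; plate controls were DMSO-treated mutant yeast for no effect and medium wells lacking yeast for full effect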
tim23-1 confirm: tim23-1 yeast growth inhibition, confirmed; S. cerevisiae tim23-1 growth, BacTiter-Glo luminescence, 24 h; shares compounds with tim23-1 inh; 4,400 compounds, 83% hits; inhibition, % at 20 µM; AID 463218;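 active = inhibition above about 39% in either of two replicate wells at 20 µM, limit read from the data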;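 also: temperature-sensitive tim23-1 mutant grown at 25 °C; 0% = DMSO wells with yeast and 100% = medium wells without yeast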
Numbers without * were called inactive; / = no result given.

SMILES	SKKanGAS inh	NALP3 yeast inh	TIM10 inh	tim10-1 inh	tim23-1 inh	tim23-1 confirm
OC(c1ccccc1)(C1CCCCC1)C(CN1CCOCC1)c1ccccc1 (centres undefined)	-1.8	0.6	26.6	17.7	50.4*	30.8
O=S(=O)(c1ccc(Cl)cc1)N1CCC(O)(CN2CCN(Cc3ccccc3)CC2)CC1	-6.2	26.4	-3.3	1.7	10.4	/
c1ccc(CC(Nc2ccccn2)c2ccccc2)cc1 (centres undefined)	-6.6	19.6	38.4	35.4	52.0*	41.0*
CCN(CC)S(=O)(=O)c1ccc(C(=O)OCn2nnc3ccccc3c2=O)cc1	0.3	10.8	-21.4	14.0	70.4*	56.1*
CCCCN(Cc1ccccc1)S(=O)(=O)c1cc(Br)cc2c1N(C(C)=O)C(C)C2 (centres undefined)	-1.1	21.8	33.3	23.4	55.9*	53.0*
NCCOc1ccc(C23CC4CC(CC(C4)C2)C3)cc1	17.6	28.8	-13.1	26.1	65.6*	76.6*
O=C(COC(=O)c1ccc(F)cc1Cl)NC1CCCCCCC1	/	26.0	22.9	18.5	50.8*	41.7*
C(=C\c1ccccc1)/C=N/Nc1nc2ccccc2[nH]1	16.9	17.8	19.0	14.9	50.5*	48.0*
O=C1C=C(c2ccc3c(c2)OCCO3)C[C@@H](c2ccc(F)cc2)C1	/	0.9	16.8	22.4	51.0*	47.5*
O=Cc1ccccc1OCc1ccc2c(c1)OCO2	7.4	-8.1	21.8	-0.4	56.9*	56.1*
Cc1ccn2cc(-c3ccc(O)c(O)c3)nc2c1	6.5	10.0	6.8	-7.4	20.2	/
N/C(=N\OC(=O)COc1ccc2ccccc2c1)c1ccncc1	-8.6	29.7	18.4	11.4	-1.8	/
Cc1c(/C=N/NC(N)=O)c2ccccn2c1C(=O)c1ccncc1	1.2	0.4	-7.8	9.5	13.3	/
CNc1nc(N/N=C/c2ccc([N+](=O)[O-])cc2)nc(Nc2ccccc2)n1	3.5	45.6	24.8	10.8	28.2	/
COc1ccc(S(=O)(=O)N2CCN(C(=O)c3ccc(NC(C)=O)cc3)CC2)cc1	/	5.9	7.4	5.1	11.9	/
CC1CCc2c(sc3nc(C(C)(C)C)nc(N4CCN(C(=O)CCl)CC4)c23)C1 (centres undefined)	69.7*	13.8	23.9	21.4	50.3*	52.8*
COc1ccc(C(=O)N/N=C\c2coc3ccccc3c2=O)cc1	-19.2	13.6	14.3	12.9	50.6*	43.2*
O=C1CN(C(=O)c2c(F)cccc2F)C(c2ccccc2)c2cc(Br)ccc2N1 (centres undefined)	9.7	11.7	21.8	19.7	24.7	/
O=C1C=C(c2ccc3[nH]ccc3c2)C[C@@H](c2ccc(F)cc2)C1	/	4.2	24.6	38.8	53.0*	50.5*
CCOc1ccc(C(=O)NC(=S)Nc2cccnc2)cc1	-2.0	19.8	2.9	9.0	5.4	/
COc1ccc(C2CC(=O)Oc3cc4c(cc32)OCO4)cc1 (centres undefined)	/	/	6.0	13.8	61.1*	49.0*
Clc1ccc(-c2cn3cccnc3n2)cc1	-9.0	49.8	1.4	5.5	53.1*	35.0
CN1C(=O)NC(c2ccccc2[N+](=O)[O-])C2=C1CCCC2=O (centres undefined)	-1.3	12.4	-2.3	4.0	-4.0	/
NC(=O)NOCc1ccccc1	-3.0	11.5	-10.6	-6.4	-2.5	/
COC(=O)CCN(Cc1cc(OC)ccc1OC)S(=O)(=O)c1ccccc1Br	/	/	13.4	28.1	54.3*	36.2
O=C(NOCc1ccccc1)c1coc(-c2ccccc2)n1	/	/	-10.2	-28.8	60.1*	36.3
CN(C)S(=O)(=O)c1cccc2c1C(=O)c1ccccc1C2=O	-3.0	2.8	-2.8	32.0	16.8	/
